Experimental findings from PubChem BioAssay are described below.

The nature of assay [1]: viability loss in pontine glioma line – cell-based, SU-DIPG-XXV, MIPE5.0, CellTiter-Glo, qHTS, dose response (AID 1347065).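 Also: cells exposed to compound for 48 hours before ATP readout.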 The following applies: CellTiter-Glo ATP luminescence. A general note: In ATP-based viability assays light output follows the ATP content of the culture.
Assay [2] is described as follows: SU-DIPG-VI glioma cell viability, MIPE4.0 library, CellTiter-Glo luminescence, qHTS (AID 1347066; cut-off not given, nearly all actives have AC50 up to about 30 µM;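 also: cells exposed to compound for 48 hours before readout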). The note with it: CellTiter-Glo ATP luminescence.
Assay [3] in a line: JHH-DIPG-1 glioma cell viability, MIPE5.0 library, CellTiter-Glo luminescence, qHTS (AID 1347067).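 Also: cells exposed to compound for 48 hours before readout.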 The note with it: JHH-DIPG-1 glioma viability, CellTiter-Glo ATP luminescence.
A short description of assay [4]: SU-DIPG-XXV glioma cell viability, MIPE5.0 library, qHTS (AID 1347068; cut-off not given, nearly all actives have IC50 up to about 30 µM;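 as to IC50: cells exposed to compound for 48 hours before viability readout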). In general terms: In qHTS, concentration-response curves come from the screen itself.
Assay [5] in a line: sensitizers of A549 cells to miR-34 induction, primary screen, imaging, A549 dox-inducible miR-34, nuclei and caspase counts (AID 1347080;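 active = compounds whose cell count with miR-34 switched on is under 0.7 times the count with it off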). The note with it: A549 miR-34 inducible, Hoechst nuclei count, 48 h.
Assay [6] is described as follows: phospholipid biosynthesis inhibitors in animal cells, primary screen, cell-based, LOPAC library, screen 4 (AID 1347384; call rule not given here). The note with it: phospholipid biosynthesis inhibition screen, at 10 µM.
Assay [7] in a line: survival rescue of mitochondrial mutant cells in low glucose, primary screen, MELAS cybrids, Rieske KO mouse fibroblasts, CellTiter-Glo (AID 1508586;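 active = mean z-score across replicates of 1.96 or higher in either the MELAS or the Rieske mutant cell line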;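 also: z relative to plate mean and SD of compound and empty wells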).
The target in assay [8] is NAD(+) hydrolase SARM1 (Homo sapiens) (UniProt Q6SZW1). Kind of assay: SARM1 TIR NADase inhibitors, cell lysate, NAD-Glo luminescence (AID 1508614;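 active = compound whose remaining NAD level is above about 45 nM, limit read from the data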;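 also: higher remaining NAD means stronger inhibition of SARM1 NADase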). The following applies: SAM-TIR HEK293T lysate NADase, at 1 µM, stronger effect = higher value.
In assay [9] the target is Mitogen-activated protein kinase 7 (Homo sapiens) (UniProt Q13164). Kind of assay: ERK5 transactivation activators in reporter cells, primary screen, cell-based, HTS (AID 1508626;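 active = luciferase signal above three times the same-plate solvent-only control wells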;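 also: luciferase driven by Gal4-ERK5 fusion binding five Gal4 sites before minimal TATA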). The following applies: HeLa Gal4-ERK5 transactivation, 18 h, at 5 µM, stronger effect = higher value.
Assay [10] can be described thus: viability rescue of complex I mutant cybrids, primary screen, cell-based, galactose medium, ATP luminescence (AID 1645843;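 active = z-score of at least 1.8 in each of two replicates, scored against plate mean and spread of sample wells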;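 also: positive z means more ATP and so rescue of galactose-driven cybrid death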). The following applies: complex I mutant cybrid cells, 72 h, stronger effect = higher value.
[11] abbreviates: stronger effect = lower value, cell number ratio, induced over uninduced.
The mark [12] stands for this setting: measured here: relative caspase fold change +Dox/-Dox.
Where [13] appears, read: measured here: total cells with miR-34 induction, stronger effect = lower value.
[14] abbreviates: measured here: total cells without miR-34 induction.
[15] abbreviates: MELAS cybrid survival, CellTiter-Glo 48 h, stronger effect = higher value.
Setting [16] is: Rieske KO mouse fibroblast survival, CellTiter-Glo 72 h.

Several values for one entry are separate records, joined by “and”; a condition that tells them apart may be missing. Equal entries are not always repeated. Records with an inconclusive call do not appear. Where a structure was tested more than once in an assay, its records may differ in their call. Activity calls are given as the source filed them. Unless noted, the limit is not given here; nearly all actives have AC50 up to about 26 µM.

Chain of NAD(+) hydrolase SARM1 (Homo sapiens) (Q6SZW1 whole entry, looked up, the tested form may be a part): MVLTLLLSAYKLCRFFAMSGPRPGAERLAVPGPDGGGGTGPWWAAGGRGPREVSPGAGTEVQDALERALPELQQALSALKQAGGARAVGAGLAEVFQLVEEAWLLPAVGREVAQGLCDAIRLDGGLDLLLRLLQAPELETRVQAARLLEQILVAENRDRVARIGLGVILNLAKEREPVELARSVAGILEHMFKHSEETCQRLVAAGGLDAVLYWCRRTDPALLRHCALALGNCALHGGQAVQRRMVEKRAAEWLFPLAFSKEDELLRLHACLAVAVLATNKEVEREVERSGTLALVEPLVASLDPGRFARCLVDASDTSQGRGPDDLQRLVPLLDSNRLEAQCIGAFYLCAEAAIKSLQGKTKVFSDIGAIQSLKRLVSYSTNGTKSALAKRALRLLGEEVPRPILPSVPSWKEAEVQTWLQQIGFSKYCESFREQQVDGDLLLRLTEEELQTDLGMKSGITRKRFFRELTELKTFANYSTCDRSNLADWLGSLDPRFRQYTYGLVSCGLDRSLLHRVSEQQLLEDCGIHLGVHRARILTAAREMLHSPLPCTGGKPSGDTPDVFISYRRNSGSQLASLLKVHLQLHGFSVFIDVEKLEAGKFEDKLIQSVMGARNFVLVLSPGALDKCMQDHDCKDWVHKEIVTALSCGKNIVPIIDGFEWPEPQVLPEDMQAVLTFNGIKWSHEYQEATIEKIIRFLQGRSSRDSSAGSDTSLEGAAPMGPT
Chain of Mitogen-activated protein kinase 7 (Homo sapiens) (Q13164 whole entry, looked up, the tested form may be a part): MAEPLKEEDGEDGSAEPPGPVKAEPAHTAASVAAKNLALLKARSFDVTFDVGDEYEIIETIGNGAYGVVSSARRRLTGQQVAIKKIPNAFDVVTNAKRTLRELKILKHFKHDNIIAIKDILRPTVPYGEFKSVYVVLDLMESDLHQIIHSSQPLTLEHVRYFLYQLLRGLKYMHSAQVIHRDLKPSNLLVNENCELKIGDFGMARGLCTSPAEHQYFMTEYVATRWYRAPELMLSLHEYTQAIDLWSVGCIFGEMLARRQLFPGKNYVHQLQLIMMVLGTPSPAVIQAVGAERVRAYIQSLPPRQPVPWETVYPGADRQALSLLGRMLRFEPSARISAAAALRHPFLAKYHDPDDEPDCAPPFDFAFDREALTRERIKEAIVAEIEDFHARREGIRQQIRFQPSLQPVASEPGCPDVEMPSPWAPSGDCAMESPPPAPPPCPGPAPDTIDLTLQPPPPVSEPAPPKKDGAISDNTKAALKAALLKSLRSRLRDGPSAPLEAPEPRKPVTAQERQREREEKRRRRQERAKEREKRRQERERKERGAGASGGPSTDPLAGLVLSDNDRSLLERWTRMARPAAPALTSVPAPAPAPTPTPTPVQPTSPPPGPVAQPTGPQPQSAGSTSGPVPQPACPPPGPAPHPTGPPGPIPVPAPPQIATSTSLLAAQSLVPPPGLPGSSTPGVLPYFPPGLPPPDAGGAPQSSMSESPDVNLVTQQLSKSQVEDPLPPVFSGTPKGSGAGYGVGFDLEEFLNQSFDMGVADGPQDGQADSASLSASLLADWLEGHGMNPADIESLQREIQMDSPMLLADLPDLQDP

In the case of `O=C(Nc1ccc([N+](=O)[O-])cc1Cl)c1cc(Cl)ccc1O`, the AC50 is 1180 nM (active) in [1], 590 nM (active) in assay [2] and 833 nM (active) in assay [3]. Besides, the IC50 in assay [4] is 1320 nM (active). Also, the fold change in [5] (setting [11]) was 0.851 (inactive) and 1.03 (inactive) and 1.1 (inactive); in assay [5] (setting [12]), 0.641 and 1.64 and 2.16. The cell count in assay [5] (setting [13]) was 1500 and 2060 and 8890; in assay [5] (setting [14]) it was 1770 and 2000 and 8060. For the same compound, the call in [6] was active. Moreover, the z-score in assay [7] (setting [15]) is -1.03 (inactive); in [7] (setting [16]), -0.036; in assay [10], -1.18 (inactive). In addition, in assay [8], the remaining NAD was 10 nM (inactive). The luciferase signal in assay [9] was 24 AU (inactive).

`O=c1oc2cc(O)ccc2s1`: the compound was called inactive in [1], in [2], in assay [3] and in [4]. The fold change in [5] (setting [11]) was 0.941 (inactive); in [5] (setting [12]) it was 0.692. The cell count stood at 8830 in [5] (setting [13]) and 9380 in [5] (setting [14]). Moreover, the z-score in assay [7] (setting [15]) was -0.382 (inactive); in assay [7] (setting [16]), 0.46. The remaining NAD in [8] was 10 nM (inactive). Further, the luciferase signal in [9] is 56 AU (inactive).

For `C[C@@H]1CN(c2c(F)c(N)c3c(=O)c(C(=O)O)cn(C4CC4)c3c2F)C[C@H](C)N1`, the result in assay [1], in [2], in [3] and in assay [4] was inactive. The fold change in [5] (setting [11]) was 0.881 (inactive); in assay [5] (setting [12]), 1.37. Further, the cell count in [5] (setting [13]) worked out at 9500; in assay [5] (setting [14]) it was 10800. Moreover, the z-score is -0.149 (inactive) and 0.182 (inactive) in [7] (setting [15]); -0.511 and -0.3 in assay [7] (setting [16]); 0.565 (inactive) in assay [10]. Also, the remaining NAD in [8] was 10 nM (inactive).

As to `C[C@]12CC[C@@H]3c4ccc(O)cc4CC[C@H]3[C@@H]1C[C@@H](O)[C@@H]2O`, the result in assay [1], in [2] and in assay [4] was inactive. Further, in [3], the AC50 was 23500 nM (active). For the same compound, the fold change is 0.957 (inactive) and 0.899 (inactive) in assay [5] (setting [11]); 0.729 and 1.36 in assay [5] (setting [12]). Further, the cell count was 9380 and 8690 in assay [5] (setting [13]); 9810 and 9670 in [5] (setting [14]). For the same compound, the z-score in assay [7] (setting [15]) is 0.707 (inactive) and -0.312 (inactive); in assay [7] (setting [16]), 0.79 and 0.38; in assay [10], 0.76 (inactive). The remaining NAD in [8] is 10 nM (inactive). The luciferase signal in [9] is 64 AU (inactive).

`CCCN[C@H]1CCc2nc(N)sc2C1`: the compound was called inactive in [1], in assay [2], in assay [3], in assay [4] and in [6]. Besides, the fold change was 0.926 (inactive) and 0.917 (inactive) in assay [5] (setting [11]); 0.996 and 1.3 in [5] (setting [12]). Also, the cell count in assay [5] (setting [13]) is 7940 and 9730; in [5] (setting [14]), 8570 and 10600. Moreover, the z-score in assay [7] (setting [15]) was 0.752 (inactive) and 0.407 (inactive); in assay [7] (setting [16]) it was 0.13 and -0.361; in assay [10] it was 0.97 (inactive).

On to `NC(=O)c1ncn([C@@H]2O[C@H](CO)[C@@H](O)[C@H]2O)c1O`, for which the outcome in assay [1], in assay [2], in [3], in assay [4] and in [6] was inactive. Further, the fold change is 1.09 (inactive) in assay [5] (setting [11]) and 1.07 in assay [5] (setting [12]). For the same compound, the values for the cell count in assay [5] (setting [13]) and in assay [5] (setting [14]) were 10800 and 9890, respectively. Moreover, in assay [10], the z-score was 0.59 (inactive).

Turning to `NCC1CCC(C(=O)O)CC1` (configuration not stated), the call in [1], in assay [2], in assay [3] and in [4] was inactive. Also, the fold change in assay [5] (setting [11]) is 0.928 (inactive) and 0.834 (inactive); in [5] (setting [12]) it was 1.25 and 2.45. Moreover, the cell count is 8960 and 11200 in assay [5] (setting [13]); 9660 and 13500 in [5] (setting [14]). Besides, the results for the z-score in assay [7] (setting [15]) and in assay [7] (setting [16]) were -0.244 (inactive) and -0.313, respectively. The remaining NAD in assay [8] was 10 nM (inactive). For the same compound, the luciferase signal in assay [9] was 44 AU (inactive).

`CNC[C@H](O)c1cccc(O)c1`: the compound was called inactive in assay [1], in assay [2], in assay [3], in assay [4] and in [6]. Besides, the fold change in assay [5] (setting [11]) is 0.733 (inactive) and 0.885 (inactive) and 0.869 (inactive); in assay [5] (setting [12]), 1.33 and 1.38 and 1.19. The cell count is 6820 and 9660 and 11500 in assay [5] (setting [13]); 9300 and 10900 and 13200 in assay [5] (setting [14]). Also, the z-score was -0.327 (inactive) in assay [7] (setting [15]), 0.52 in assay [7] (setting [16]) and 0.64 (inactive) in [10]. Also, the remaining NAD in assay [8] is 10 nM (inactive). In addition, in assay [9], the luciferase signal was 40 AU (inactive).

With `Cn1cnc2c1c(=O)[nH]c(=O)n2C`, the outcome in assay [1], in assay [3], in assay [4] and in assay [6] was inactive. For the same compound, in assay [2], the AC50 is 20900 nM (active). In addition, the fold change in [5] (setting [11]) is 0.912 (inactive) and 0.854 (inactive) and 0.906 (inactive); in assay [5] (setting [12]), 0.922 and 1.4 and 3.48. Moreover, the cell count in assay [5] (setting [13]) was 9550 and 8390 and 11600; in assay [5] (setting [14]) it was 10500 and 9820 and 12900. For the same compound, the z-score was -0.269 (inactive) in assay [7] (setting [15]), -0.702 in assay [7] (setting [16]) and 0.475 (inactive) in [10]. Moreover, in [8], the remaining NAD was 10 nM (inactive). Further, the luciferase signal in assay [9] is 60 AU (inactive).

`CC(C)c1ccc2oc3nc(N)c(C(=O)O)cc3c(=O)c2c1`: the result in [1], in assay [2], in assay [3] and in [4] was inactive. Also, the figures for the fold change in assay [5] (setting [11]) and in assay [5] (setting [12]) were 0.955 (inactive) and 1.68, respectively. In addition, the cell count came out at 9060 in [5] (setting [13]) and 9490 in assay [5] (setting [14]). In addition, the z-score in assay [7] (setting [15]) was 0.841 (inactive); in assay [7] (setting [16]), -1.05; in [10], 0.635 (inactive). In assay [8], the remaining NAD is 10 nM (inactive).

On to `CCC1(C)CC(=O)NC1=O` (configuration not stated), for which the result in [1], in assay [2], in assay [3], in [4] and in assay [6] was inactive. Moreover, the fold change was 0.975 (inactive) and 0.962 (inactive) and 0.96 (inactive) in assay [5] (setting [11]); 1.24 and 1.03 and 2.35 in [5] (setting [12]). The cell count is 10300 and 8160 and 12600 in assay [5] (setting [13]); 10600 and 8470 and 13100 in assay [5] (setting [14]). For the same compound, the z-score was -0.00472 (inactive) in assay [7] (setting [15]), -0.121 in [7] (setting [16]) and 0.235 (inactive) in assay [10]. The remaining NAD in [8] was 10 nM (inactive). In addition, in [9], the luciferase signal was 64 AU (inactive).

With `Cc1cc2cc3c(C)cc(=O)oc3c(C)c2o1`, the outcome in assay [1], in assay [2], in [3] and in assay [4] was inactive. Also, the fold change in [5] (setting [11]) was 0.952 (inactive) and 0.881 (inactive); in [5] (setting [12]) it was 1.2 and 2.5. Moreover, the cell count in assay [5] (setting [13]) is 9030 and 10900; in assay [5] (setting [14]), 9480 and 12400. Further, the results for the z-score in assay [7] (setting [15]) and in assay [7] (setting [16]) were -0.707 (inactive) and -0.528, respectively. For the same compound, the remaining NAD in assay [8] was 10 nM (inactive). The luciferase signal in [9] is 104 AU (inactive).

As for `CC1(C)O[C@@H]2C[C@H]3[C@@H]4C[C@H](F)C5=CC(=O)C=C[C@]5(C)[C@@]4(F)[C@@H](O)C[C@]3(C)[C@]2(C(=O)CO)O1`, the compound was classed as inactive in [1], in assay [2], in assay [3] and in assay [4]. For the same compound, the fold change is 0.962 (inactive) and 0.858 (inactive) in [5] (setting [11]); 2.42 and 1.12 in [5] (setting [12]). Moreover, the cell count is 7620 and 6920 in assay [5] (setting [13]); 7920 and 8070 in [5] (setting [14]). The z-score in assay [7] (setting [15]) is 0.713 (inactive) and 0.472 (inactive); in assay [7] (setting [16]) it was 0.469 and 1.67; in assay [10] it was -0.48 (inactive) and 0.45 (inactive). Besides, the remaining NAD in assay [8] was 10 nM (inactive). Moreover, the luciferase signal in assay [9] was 124 AU (inactive).

For the compound `CCC1=C(C)CN(C(=O)NCCc2ccc(S(=O)(=O)NC(=O)NC3CCC(C)CC3)cc2)C1=O` (configuration not stated), the result in assay [1], in assay [2], in [3] and in [4] was inactive. Further, the z-score is -0.439 (inactive) and 0.644 (inactive) and 0.245 in assay [7] (setting [15]); 0.486 and 0.124 and 2.28 in [7] (setting [16]); 2.29 (active) and 6.57 (active) and 1.99 (inactive) in [10]. For the same compound, the remaining NAD in assay [8] is 10 nM (inactive).

As a reminder, the AC50 is the midpoint of the concentration-response curve, whichever way the signal moves. By IC50 is commonly meant the concentration needed to halve the response being measured.
